In the library only some 7.5% were active in any assay of this set; here they are far more common.
HCV inhibitor: qHTS Assay for Inhibitors of Hepatitis C Virus (HCV); Potency, µM (titrated, usually from 41.8 µM), for inactives: at the top dose activity change, negative = inhibition, hits mostly inhibitors; actives 3.4% (n = 340,000); Huh7.5.1 HCVcc-Cre infection, luciferase reporter, 44 h; also: potency is read from the fitted curve at half-maximal effect
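Infectious HCVcc-Cre (~0.5 moi) was added to cells just after compound, with cells seeded 4 h earlier at 1,000 per well. Luciferase activity after 44 h culture reported infection; substrate was incubated 15 min at room temperature before reading.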
Vaccinia Venus: qHTS for Stage-Specific Inhibitors of Vaccinia Orthopoxvirus: Venus Reporter Primary qHTS; Vaccinia virus Venus reporter expression, fluorescence; Potency, µM (titrated, usually from 36.5 µM), inactives show top-dose activity change, negative = inhibition, hits mostly inhibitors; actives 0.46% (n = 330,000); calls by dose curve; tested in A549 cells; also: potency is read from the fitted curve at half-maximal effect; nearly all actives have a fitted effect of over 30% in size
Vaccinia mCherry: qHTS for Stage-Specific Inhibitors of Vaccinia Orthopoxvirus: mCherry Reporter Primary qHTS; actives 0.63% (n = 310,000); Potency, µM (highest dose often 36.5 µM), for the others: at the top dose activity change, negative = inhibition, actives largely listed as inhibitors; Vaccinia virus mCherry reporter infection, fluorescence; calls by dose curve; tested in A549 cells; also: potency is read from the fitted curve at half-maximal effect; nearly all actives have a fitted effect of over 35% in size
FMDV inh: High Throughput Screening for Foot and Mouth Disease Virus Antivirals; Potency, µM (top dose mostly 57.9 µM), for the others: top-dose activity change, negative = inhibition, usual class: inhibitors; actives 1.2% (n = 410,000); FMDV antiviral cell-based qHTS; calls by dose curve; tested in HEK293T cells; also: read-out not given here; potency is read from the fitted curve at half-maximal effect; nearly all actives have a fitted effect of over 45% in size
FBPA Giardia inh: qHTS Assay for Inhibitors of Fructose-1,6-bisphosphate Aldolase from Giardia Lamblia | actives 0.71% (n = 290,000) | A8B2U2 | purified Giardia FBPA | Potency, µM (doses to about 59.6 µM), for inactives: at the top dose activity, negative = inhibition, usual class: inhibitors; also: potency is read from the fitted curve at half-maximal effect; nearly all actives have a fitted effect of over 55% in size
Target sequence (A8B2U2 whole entry, looked up): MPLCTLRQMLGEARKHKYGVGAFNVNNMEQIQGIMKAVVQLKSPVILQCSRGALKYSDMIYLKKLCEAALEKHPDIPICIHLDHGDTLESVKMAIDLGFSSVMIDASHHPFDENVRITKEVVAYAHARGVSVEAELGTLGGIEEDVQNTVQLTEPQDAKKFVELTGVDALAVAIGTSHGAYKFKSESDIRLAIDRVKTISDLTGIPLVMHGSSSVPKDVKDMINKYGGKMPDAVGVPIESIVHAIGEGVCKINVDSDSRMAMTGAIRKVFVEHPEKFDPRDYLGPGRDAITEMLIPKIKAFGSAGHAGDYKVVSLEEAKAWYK
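40 nM FBPA preincubated 10 min at RT with compound (up to 57.5 uM final), then substrate plus GAPDH/TPI/NAD/arsenate coupling and diaphorase/resazurin added. Fluorescence read after 20 min at RT, 525/598 nm.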
HCMV inh: qHTS Assay for inhibitors of the human cytomegalovirus (HCMV). HFF cells, HCMV-luciferase reporter, 72 h; active compounds read low. activity change, negative = inhibition, % at 57.5 µM. actives 4.5% (n = 410,000). AID 1259415, 2018; in the data active = activity change below about -60%; inconclusive = no clear call, values can overlap the other calls; inactive = above about -39%
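After 16 h attachment at 37C, HFF cells received test compound and HCMV-luciferase (1 PFU/cell); reporter luminescence read 72 h later, data normalized against buffer-only and known inhibitor Salinomycin.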
* marks the source's active call; other numbers are inactive results; i = inactive; ? = inconclusive; · = no result given; [ ] = remark or other dose. Unless noted, calls follow the shape of the dose curve; as a rule, active = well fitted curve in the direction sought with a large enough effect; inconclusive = small, poorly fitted or top-dose-only effect, or another doubt; inactive = no such curve, though single readings can be large; an effect the other way counts as inactive or inconclusive. % is scaled to controls: 0 for no effect and ±100 for the full control effect.

SMILES | HCV inhibitor | Vaccinia Venus | Vaccinia mCherry | FMDV inh | FBPA Giardia inh | HCMV inh
Cc1ccc(S(=O)(=O)N2CCN(C(=O)COC(=O)Cc3ccc(F)cc3)CC2)c(C)c1 | 6% | 3% | -8% | -9% | · | 10
C=C1CCC[C@]2(C)C[C@H]3OC(=O)C(CN[C@@H](C)c4ccccc4)[C@H]3CC12 (stereo partly drawn) | ? | ? | ? | -24% | 14% | -64*
CCN(Cc1ccccc1)C(=O)c1cc(S(=O)(=O)N2CCOCC2)cn1C | -3% | 0% | i | -3% | 0% | 4
Cc1ccc(O)c(N=NC2=C(O)CC(C)(C)CC2=O)c1 | ? | ? | ? | 22% | -29% | -101*
Cc1ccc(NC(=O)CSc2nc(=O)n(Cc3ccccn3)c3c2CCC3)cc1F | · | -15% | -28% | -24% | · | -36
CCCNC(=O)C1(C)CCN(C(=O)COc2ccc(Cl)cc2Cl)C1 (stereo not drawn) | · | -7% | i | -16% | · | -25
CCN(CC)c1ccc(/C=N/NC(=O)c2ccco2)c(O)c1 | ? | · | · | 62% | 14% | -103*
COc1ccc(CN2C(=NC(=O)c3ccccc3)SC3CS(=O)(=O)CC32)cc1 (stereo not drawn) | 2% | · | · | 6% | -5% | -20
Cc1ccc(NC(=S)N/N=C2/CCCCc3ccccc32)cc1 | -22% | -23%[7.34 µM] | ? | 24% | 7% | 22
Cc1ccc(C)c2c(N)c3c(nc12)CCCCC3 (tested in a mixture with another compound) | ? | -10% | -26% | -25% | -4% | -70*
CCn1nc(C)c2c(-c3ccccc3)cc(=O)n(C(C)C(=O)NCCc3ccccc3)c21 (stereo not drawn) | · | 0% | 7% | -10% | · | -18
CC1=CC(C)(C)Nc2ccc(Cc3ccc4c(c3)C(C)=CC(C)(C)N4)cc21 | 10µM* | -20% | -15% | 14% | ? | -20
Cc1cc(C)nc(Nc2nc3ccccc3o2)n1 | -16% | -11%[7.34 µM] | -18%[7.34 µM] | 0% | -21% | 68
Cc1cc(C)nc(Nc2nc(C(N)Cc3ccc(Cl)cc3)cs2)n1 (stereo not drawn) | · | ? | ? | -28% | · | 17
COc1cccc(Nc2ncc3nc(-c4ccccc4)c(=O)n(C[C@H]4CCCO4)c3n2)c1 | · | · | · | ? | -5% | ·
c1cn2c(-c3ccc(N4CCOCC4)cc3)cncc2n1 | · | -3% | 15% | 16% | · | 29
Cc1ccc(CS(=O)(=O)c2ncc(Cl)c(C(=O)Nc3nc4ccc(C)cc4s3)n2)cc1 | · | ? | ? | ? | · | -107*
CCCCC(=O)OC1=C(C(=O)c2ccccc2)N(CCC)S(=O)(=O)c2ccccc21 | · | -10% | -17% | -12% | · | -86*
Cc1ccc(-n2c(C)c([N+](=O)[O-])c3ccc(O)c(CN(C)C)c32)cc1 | ? | · | · | ? | 3% | -93*
S=C(Nc1ccc2nsnc2c1)NC1CCCCC1 | -3% | -7% | i | 58% | 1.8µM* | -62*
O=S1(=O)N[C@H](Cc2ccccc2)COc2cc(N3CCC[C@@H]3CO)ccc21 | · | -11% | -6% | 0% | · | -10
Cc1nc2cnc(OCc3ccccc3)nc2n(CCc2ccccc2)c1=O | · | · | · | ? | 3% | ·
O=C(c1csc(Nc2ccccc2Cl)n1)N1CCCC1 | -1% | -15% | -24% | 46% | 3% | -93*
COc1ccccc1C(=O)Nc1nnc(SCc2cc(=O)c3ccccc3[nH]2)s1 | · | -17% | -23% | 22µM* | · | -39
COc1cc(C(=O)Nc2ccc(C(F)(F)F)cc2)ccc1OCC(=O)N1CCOCC1 | -16% | -8% | -23% | 7% | · | -5
SMILES | HCV inhibitor | Vaccinia Venus | Vaccinia mCherry | FMDV inh | FBPA Giardia inh | HCMV inh
Cc1nn(CCCC(=O)Nc2cccc(F)c2)c(=O)c2c1sc1ccccc12 | · | -9% | -9% | -17% | · | -20
Cc1ccc(NC(=O)c2nc(S(=O)(=O)Cc3ccccc3C)ncc2Cl)cc1C | ? | -20% | -2% | 40µM* | -6% | -98*
CCOc1ccc(NC(=O)CCNC(=O)Cn2ccc3ccccc3c2=O)cc1 | -6% | -8% | -10% | 5% | 3% | ·
COc1ccc(-c2nc3scc(CCNS(=O)(=O)c4ccc(Oc5ccccc5)cc4)n3n2)cc1OC | · | -9% | -15% | 11% | · | -72*
Cc1ccc(C(=O)N/C(=C\c2cccs2)C(=O)NCCCN2CCOCC2)cc1 | ? | -11% | -11% | 1% | 4% | -25
O=C(Cc1ccccc1)N1CCCC(c2nc(-c3ccc(S(=O)(=O)N4CCCC4)cc3)no2)C1 (stereo not drawn) | ? | -3% | i | · | 5% | -39
O=C(NCCCn1ccnc1)Nc1ccc(Cl)c(Cl)c1 | 7% | · | · | 3% | 6% | -106*
CCN1CCN(c2nnc(-n3cccc3C(=O)Nc3cccc(OC)c3)s2)CC1 | · | -10% | -10% | 7% | · | ?
CCc1ccccc1NC(=O)c1c(NC(=O)c2ccccc2)sc2c1CCCC2 | · | 3% | -6% | -19% | · | -9
COc1ccc(C[C@H](N)C(=O)N[C@H]2[C@@H](O)[C@H](n3cnc4c(N(C)C)ncnc43)O[C@@H]2CO)cc1 | 0.32µM* | 1.6µM* | 1.3µM* | ? | · | -98*
Cc1ccc(-c2cn(-c3ccccc3)c3[n+]2CCCS3)cc1 | ? | ? | · | 10µM* | -3% | -93*
Cc1c(O)ccc2c(O)c(NC(=O)c3ccc4c(c3)CCC(C)(C)O4)c(=O)oc12 | 13% | -17% | i | -13% | ? | -20
CCN(Cc1ccccc1)C(=O)COC(=O)c1c(C)nsc1NC | 11µM* | · | · | ? | · | -66*
Cc1ccc(-c2c[n+](CC(=O)c3ccc(Br)cc3)c3n2CCCCC3)cc1 | -8% | -14% | -27% | ? | 5% | -88*
Cn1c(N)c(C(=O)COC(=O)c2cc(C3CC3)nc3ccccc23)c(=O)n(Cc2ccccc2)c1=O | 1%[8.37 µM] | -18% | -9% | 2% | -17% | 58
N=c1nc2n(cc1F)C1OC(CO)C(O)C1O2 (stereo not drawn) | ? | ? | 5.6µM* | -18% | · | -99*
O=C(Cn1nc(-c2ccccc2)c2ccccc2c1=O)Nc1ccccn1 | 6% | ? | · | 10% | -4% | -61*
CCSc1nnc(NC(=O)c2cccc(S(=O)(=O)N(C)c3ccccc3)c2)s1 | 5% | -20% | -19% | -10% | 9% | 49
COc1ccccc1CNc1nc(NCC2CC2)nc2ccsc12 | · | -20% | -15% | 25µM* | · | -70*
CC(=O)c1c(C)[nH]c(C(=O)N2CCN(c3ccc(F)cc3)CC2)c1C | -13% | · | · | -27% | -5% | -71*
CCN(CC)c1ccc(N=Cc2ccc([N+](=O)[O-])o2)cc1 | 13µM* | ? | ? | -9% | ? | -9

Assay outcomes (PubChem)
